Screens deposited in PubChem by ICCB-Longwood Screening Facility, Harvard Medical School.
Polio RdRp inh = poliovirus RNA polymerase inhibition; P03300; poliovirus polymerase elongation, fluorescence polarization; stronger effect = lower value; % elongation, % (compound at 16.7 µg/mL); 150,000 tested, 0.66% active; AID 588519; in the data active means % elongation below about 90%
MenB inh = Mtb MenB enzyme inhibition. P9WNP5. MenB enzyme assay, absorbance read-out. inhibition, % (concentration not given with the values). 100,000 tested, 0.43% active. AID 540299; in the data active means inhibition above about 21%, passing the limit was not always enough
Target sequence (P9WNP5 whole entry, looked up): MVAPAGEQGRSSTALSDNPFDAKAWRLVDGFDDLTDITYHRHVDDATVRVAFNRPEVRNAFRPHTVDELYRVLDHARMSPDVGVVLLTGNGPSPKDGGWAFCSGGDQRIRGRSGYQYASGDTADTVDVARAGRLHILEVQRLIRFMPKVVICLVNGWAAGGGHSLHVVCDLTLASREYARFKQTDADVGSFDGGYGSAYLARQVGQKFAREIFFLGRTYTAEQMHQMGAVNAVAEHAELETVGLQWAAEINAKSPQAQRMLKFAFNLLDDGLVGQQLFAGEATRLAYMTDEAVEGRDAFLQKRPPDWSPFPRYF
AID504770 = growth inhibitors of E. coli YBA685 in a screen for V. cholerae RctB (chromosome II replication) inhibitors; E. coli YBA685 rctB-dependent plasmid, OD600 growth, 3 h; stronger effect = lower value; z-score (test concentration not listed); 130,000 tested, 0.27% active; AID 504770; in the data active means z-score below about -2, passing the limit was not always enough
Mtb MbtI inh = inhibitors of Mycobacterium tuberculosis siderophore enzyme MbtI; purified MbtI enzyme, fluorescence intensity read-out; inhibition, % (no concentration beside the values); 100,000 tested, 0.89% active; AID 493033; in the data active means inhibition mostly above about 56%, no sharp cut-off; inactive means mostly below about 77%
Starred values were filed as active, the others as inactive; · = not tested or not shown. A selection: hits, their analogues and other compounds. The true share with any hit is near 1.4%.

SMILES | Polio RdRp inh | MenB inh | AID504770 | Mtb MbtI inh
O=C1OC(c2ccccc2)OC(=O)C1=Cc1cccs1 (centres undefined) | 101.0 | -3.7 | -1.45 | 65.0*
O=C(CN1CCN(c2ncnc3scc(-c4ccc(Cl)cc4)c23)CC1)NC1CC1 | 105.0 | -5.6 | -4.9* | -5.4
ClC(=NC1CC1)c1ccccc1 | 99.0 | -16.0 | -1.4 | -3.0
CCOC(=O)c1c(C)[nH]c(C)c1C(=O)COC(=O)c1ccncc1 | 112.0 | -3.4 | -0.45 | 2.6
CCc1ccc(C(=S)N2CCOCC2)cc1 | 100.0 | 0.0 | -0.55 | 26.5
CCOC(=O)c1c(NC(=O)c2cc(-c3cccc(OC)c3)on2)sc(C)c1C | 102.0 | -8.5 | -0.9 | 46.3
Cc1c(P(=S)(N2CCOCC2)N2CCOCC2)cc(C#N)n1C | 80.0* | -7.3 | -0.25 | 93.5*
CN(C)S(=O)(=O)c1cccc(-c2nnc(SCc3cc(Cl)cc4c3OCOC4)n2N)c1 | 80.0* | -27.9 | 1.55 | 86.2
O=c1[nH]c(O)c(C=NCC2CCCCC2)c(=O)[nH]1 | 101.0 | -3.2 | -0.3 | 18.4
Cc1sc2cc(-[n+]3ccc(O)cc3)ccc2[n+]1-c1ccccc1 | 100.0 | · | 0.9 | 94.8*
O=c1[nH][nH]c2ccc(Cl)cc12 | 100.0 | -7.4 | -1.2 | 19.3
C=CCN1C(c2ccccc2)=CSC1/N=C/c1ccccc1 (centres undefined) | 107.0 | -7.7 | -0.15 | ·
COCCNc1nc2ccccc2c2nc(-c3cccnc3)nn12 | 102.0 | 12.5 | 3.2 | 6.4
Cc1ccc(S(=O)(=O)N(CCO)Cc2cc3cc(C)c(C)cc3[nH]c2=O)cc1 | 102.0 | 17.4 | 0.15 | 31.9
C=CCNc1nc(C(=O)O)cs1 | 100.0 | 0.0 | -0.05 | 17.8
COc1cccc(-c2nn(C)c3sc(C(=O)N4CCCc5ccccc54)cc23)c1 | 102.0 | -59.5 | 1.25 | 62.9
Cc1cc(C)c(C)c(S(=O)O)c1C | 83.0* | -36.3 | -0.3 | 3.2
CC(=O)c1ccc(NC(=O)C2=CC(c3ccc(C)cc3)=NS(=O)(=O)N2C)cc1 | 8.0* | · | · | ·
COc1ccc(OCC(=O)Sc2ccc(Cl)cc2)cc1 | 81.0* | -20.1 | -0.2 | ·
CC1CCN(C(=O)COC(=O)C2(S(=O)(=O)c3ccc(Br)cc3)CCCC2)CC1 | 108.0 | -9.0 | 1.1 | -3.7
O=C(O)C1C2C=CC(C2)C1C(=O)NCc1cccs1 (centres undefined) | 99.0 | 22.7* | -0.35 | -16.6
CC(=O)NCc1ccc(C(=O)CSc2nc3cc(Cl)ccc3s2)o1 | 116.0 | 1.3 | 1.65 | 30.7
CSc1ncc(/C=C2/C(=O)NC(=O)N(C3CCCCC3)C2=O)cn1 | 100.0 | -37.6 | -0.3 | 71.0*
Cc1ccc(-c2cn3c(=S)[nH]nc3s2)cc1 | 100.0 | -50.8 | 0.25 | 97.7*
COC(=O)C(C#N)=C(SC)SC | 93.0 | 25.5 | -1.55 | 82.8*
SMILES | Polio RdRp inh | MenB inh | AID504770 | Mtb MbtI inh
COc1ccccc1Nc1nn(CN2CCCCC2C)c(=S)s1 (centres undefined) | 94.0 | -28.1 | -0.05 | 100.0*
C=CCc1cccc(/C=N/n2c(-c3ccccc3C)n[nH]c2=S)c1O | 98.0 | -58.6 | 2.6 | 12.7
O=C(Cn1c(CCCO)nc2ccccc21)N1CCc2ccccc21 | 99.0 | -5.4 | -0.2 | 96.3*
C[n+]1c(CF)sc2ccccc21 | 98.0 | · | -0.85 | 96.6*
CC(C)NC(=O)CSc1nc2ccccc2s1 | 105.0 | -31.2 | 1.8 | 30.1
COc1ccccc1CN1CCN(C(CC(C)C)c2nnnn2Cc2ccc(F)cc2)CC1 (centres undefined) | 101.0 | 32.5* | -0.45 | -1.6
Cn1c(CNC(=O)c2ccccc2)n[nH]c1=S | 104.0 | 3.8 | -0.5 | 36.1
COc1ccccc1CNC(=O)CSc1ncc2c(n1)-c1cc(Cl)ccc1N(Cc1ccccc1)S2(=O)=O | -5.0* | · | · | ·
Cc1cc(C)cc(NC(=O)CNCC(F)(F)F)c1 | 92.0 | -10.1 | 1.4 | -2.3
O=c1c2ccccc2n2c(-c3ccc(Cl)cc3)nnc2n1CCc1ccccc1 | 74.0* | · | · | ·
CCCn1c(SCC(=O)c2ccc3c(c2)OCCO3)nnc1-c1ccco1 | 100.0 | -23.2 | -3.8* | 6.9
COc1ccc(N2C(=O)CC(Sc3nc4ccccc4c(=O)n3CCO)C2=O)cc1 (centres undefined) | 107.0 | -15.4 | -2.15* | 100.2
CC(N)COc1ccc(Cl)cc1 (centres undefined) | 102.0 | 22.2 | -1.05 | 3.8
Cc1cc(Cl)cc(C)c1OCC1COS(=O)O1 (centres undefined) | 82.0* | -5.5 | 0.15 | -3.5
N#CC(C#N)=NNc1ccc(SC(F)F)cc1 | 95.0 | -259.0 | -3.35* | 18.0
O=C1C=CC(=O)N1c1ccc(S(=O)(=O)Nc2ccc(C(F)(F)F)cc2)cc1 | 105.0 | -0.6 | 0.7 | 98.3*
N#Cc1cccc(NC(=O)Nc2cccs2)c1 | 101.0 | 11.5 | -3.15* | 12.6
Cc1c(Cl)sn(-c2ccc(Cl)cc2)c1=O | 101.0 | 7.0 | -5.75* | 100.6*
c1ccc(-c2nnc3n2N=C(c2cccs2)CS3)cc1 | 105.0 | -4.0 | 0 | -9.6
Cc1sc2nc(-c3ccccc3O)[nH]c(=O)c2c1C | 75.0* | -10.9 | -0.55 | ·
N/C(=N\OC(=O)c1ccc(Br)o1)c1ccncc1 | 105.0 | -0.5 | -2.4* | 6.8
CC(=O)NCC(=O)OCc1ccc(C(C)(C)C)cc1 | 102.0 | -1.6 | 0 | 2.9
Nc1nc(SC#CC(F)(F)F)ns1 | 85.0* | -19.4 | -4.95* | 50.6
Cc1nn(-c2ccccc2Cl)c2nc(-c3ccco3)cc(C(=O)NN)c12 | 88.0* | 2.3 | 0.65 | 103.3
NS(=O)(=O)c1ccc(NC(=O)CCC(=O)Nc2ccc(S(N)(=O)=O)cc2)cc1 | 102.0 | -19.6 | -0.25 | 5.7
SMILES | Polio RdRp inh | MenB inh | AID504770 | Mtb MbtI inh
CN(C)S(=O)(=O)N=C1C=CC(=NS(=O)(=O)N(C)C)C=C1 | 88.0* | -3.1 | -0.15 | 9.8
CCOC(=O)N1CCN(Cn2c(=S)sc3ccccc32)CC1 | 107.0 | -36.8 | -0.55 | 89.2*
Cc1ccc(C(=O)CC2(O)C(=O)Nc3ccccc32)o1 (centres undefined) | 100.0 | -14.9 | -0.95 | -29.6
COc1cccc(OC)c1C(=O)Nc1nnc(CC(C)(C)C)s1 | 71.0* | -19.2 | -0.25 | ·
CCOC(=O)c1ccc(-c2ccc(/C=N/NC(=O)Cc3nc4ccccc4n3C)o2)cc1 | 112.0 | -13.4 | -0.6 | -26.9
O=C(NC1=NCCS1)c1cc2c(s1)CCC2 | 103.0 | · | -2.35* | 2.3
Cc1ccccc1NC(=O)c1sc2nc3c(cc2c1N)CN(Cc1ccccc1)CC3 | 107.0 | · | · | ·
CCOC(=O)c1c(-c2ccccc2)csc1NC(=O)c1cc(-c2cccc(Cl)c2)on1 | 84.0* | · | · | ·
Cc1noc2ncnc(N3CCCC(C(=O)Nc4ccc5c(c4)OCO5)C3)c12 (centres undefined) | 103.0 | -14.2 | -0.55 | -6.8
O=C(NC1CCN(Cc2ccccc2)CC1)c1ccc(Cn2c(=O)c3ccccc3n(Cc3ccc(F)cc3)c2=O)cc1 | 104.0 | · | · | ·
O=C(Nc1ccccc1F)c1ccc(S(=O)(=O)N2CCCC2)cc1 | · | · | 1.5 | ·
C=CCN=c1scc(-c2ccco2)n1/N=C/c1cccs1 | 107.0 | -62.1 | -0.15 | 8.6
CCc1nn(CC(=O)NCc2ccc(C)cc2)c(=O)c2cc3occc3n12 | 72.0* | · | · | ·
C1CNC(C23CC4CC(CC(C4)C2)C3)=N1 | 102.0 | -1.5 | -0.8 | -0.5
CC(=O)N1CCN(c2ccc(N)cc2)CC1 | 103.0 | 29.8* | 1.85 | ·
CCOC(=O)c1c(-c2ccccc2)csc1NC(=O)c1cc(-c2cccc(OC)c2)on1 | 71.0* | · | · | ·
CCCCN(C)Cc1cccc(OC)c1OC | 102.0 | -10.8 | -0.4 | -7.6
Cn1c(=O)sn(-c2ccccc2)c1=O | 96.0 | 3.4 | -5.15* | 100.0*
